Several values for one entry are separate records, joined by “and”; a condition that tells them apart may be missing. Equal entries are not always repeated. Records with an inconclusive call do not appear. The source holds several records for some structures; these can differ, active in one and inactive in another. Activity calls are given as the source filed them. Unless noted, the call rests on the fitted dose curve.
Assays:
[1] = biological target: Gonadotropin-releasing hormone receptor (Homo sapiens) (UniProt P30968); assay: Human gonadotropin-releasing hormone receptor (GnRHR) small molecule agonists, calcium flux assay in GnRHR-HEK293 cells (AID 1920063); further: nearly all actives have a fitted effect of over 35% in size; further: potency means the concentration at half of the fitted maximal effect
Chain of Gonadotropin-releasing hormone receptor (Homo sapiens) (P30968 whole entry, looked up): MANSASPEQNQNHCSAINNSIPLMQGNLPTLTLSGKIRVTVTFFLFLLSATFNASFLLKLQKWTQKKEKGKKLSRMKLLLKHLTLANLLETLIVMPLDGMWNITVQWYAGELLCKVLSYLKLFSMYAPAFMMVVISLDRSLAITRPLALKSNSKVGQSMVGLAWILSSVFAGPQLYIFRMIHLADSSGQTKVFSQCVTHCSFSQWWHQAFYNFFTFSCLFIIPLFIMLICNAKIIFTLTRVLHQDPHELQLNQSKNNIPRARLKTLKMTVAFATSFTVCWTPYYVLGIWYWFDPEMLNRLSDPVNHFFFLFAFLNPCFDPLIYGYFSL
How it was run: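 Tox21-format agonist screen using human GnRHR-expressing HEK293 cells and a fluorescent calcium dye; kinetic 3-min fluorescence reading after compound addition, 15-point concentration series run in triplicate.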

[2] = biological target: KiSS-1 receptor (Homo sapiens) (UniProt Q969F8); assay: Human kisspeptin (KISS1R) small molecule agonists, calcium flux assay in KISS1R-HEK293 cells (AID 1920064; active means well fitted curve in the direction sought with a large enough effect in the repeat runs; an effect the other way counts as inactive or inconclusive)
Chain of KiSS-1 receptor (Homo sapiens) (Q969F8 whole entry, looked up): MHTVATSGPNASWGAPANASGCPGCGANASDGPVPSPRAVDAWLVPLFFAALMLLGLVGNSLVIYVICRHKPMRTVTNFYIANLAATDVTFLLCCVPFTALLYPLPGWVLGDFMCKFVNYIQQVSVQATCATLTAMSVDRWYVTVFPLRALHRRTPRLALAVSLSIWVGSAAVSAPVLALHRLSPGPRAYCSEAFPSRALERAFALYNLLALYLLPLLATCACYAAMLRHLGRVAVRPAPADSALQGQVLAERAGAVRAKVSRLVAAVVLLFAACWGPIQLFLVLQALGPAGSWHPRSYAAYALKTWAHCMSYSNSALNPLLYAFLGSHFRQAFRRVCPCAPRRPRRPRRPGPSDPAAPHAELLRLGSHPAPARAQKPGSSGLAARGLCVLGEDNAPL
How it was run: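 Intracellular calcium mobilization in KISS1R-HEK293 cells was recorded by fluorescence (Ex/Em 480/540) for 3 min following compound addition to cells pre-loaded 1 h with calcium dye.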

[3] = G protein-coupled receptor (GPCR) small molecule agonists, calcium flux assay: HEK293 wild type cell line counter screen (AID 1920065)
How it was run: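 In this agonist-mode screen, ATP is the positive control and DMSO the vehicle. Cells grow 18 h before a 1 h dye incubation at 37 C; signal is taken at Ex/Em 480/540 over 3 min.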

[4] = p53 small molecule agonists, cell-based qHTS assay with human liver microsomes (AID 1963577);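 further: p53 response element beta-lactamase reporter cells with liver microsomes plus NADPH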
How it was run: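 16 h, 37 C exposure of p53RE-bla cells to compounds with human liver microsomes and NADPH (0.5 mg/mL final each); detection via LiveBLAzer mixture, 2 h dark at room temperature.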

[5] = p53 small molecule agonists, cell-based qHTS assay with rat liver microsomes (AID 1963578)
How it was run: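 With rat liver microsomes and NADPH present (0.5 mg/mL final each), p53RE-bla cells are treated with compound for 16 h at 37 C. LiveBLAzer detection mixture is then applied for 2 h at room temperature in the dark.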

[6] = p53 small molecule agonists, cell-based qHTS assay with human liver microsomes: qHTS cell viability counter screen (AID 1963579); further: nearly all actives have a fitted effect of over 45% in size; further: potency means the concentration at half of the fitted maximal effect
How it was run: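 In this multiplexed counter screen, the reporter plates were subsequently treated with CellTiter-Glo so that cell viability, reflected by luminescence, could be recorded for p53RE-bla cells dosed 16 h with compounds under microsomal activation (HLM and NADPH).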

[7] = p53 small molecule agonists, cell-based qHTS assay with rat liver microsomes: qHTS cell viability counter screen (AID 1963580); further: nearly all actives have a fitted effect of over 45% in size
How it was run: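 p53RE-bla HCT-116 cells (4,000/well) rested 5 h at 37 C, then given Tox21 compounds in DMSO with rat liver microsomes (0.5 mg/mL final) plus NADPH (0.5 mg/mL final) for 16 h at 37 C. Viability read by CellTiter-Glo luminescence after 30 min at room temperature.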

[8] = p53 small molecule agonists, cell-based qHTS assay: qHTS cell viability counter screen (AID 1963581); further: nearly all actives have a fitted effect of over 45% in size
How it was run: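 Compounds are pinned onto HCT-116 p53RE-bla cells and left 16 h at 37 C. Following the reporter FRET read, ATP is quantified by CellTiter-Glo luminescence after 30 min at room temperature.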

[9] = p53 small molecule agonists, cell-based qHTS assay (AID 1963582; active means well fitted activation curve with a large enough effect in the signal ratio in the repeat runs, not every such curve was filed as active; the % refers to the signal ratio)
How it was run: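 Agonist activity was scored from beta-lactamase FRET fluorescence in p53RE-bla cells treated 16 h at 37 C with compounds in DMSO, substrate incubation being 2 h at room temperature.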

[10] = biological target: 5-hydroxytryptamine receptor 2A (Homo sapiens) (UniProt P28223); assay: 5-hydroxytryptamine receptor 2A (HTR2A) small molecule antagonists, cell-based qHTS assay (AID 1963586); further: nearly all actives have a fitted effect of over 45% in size
Chain of 5-hydroxytryptamine receptor 2A (Homo sapiens) (P28223 whole entry, looked up): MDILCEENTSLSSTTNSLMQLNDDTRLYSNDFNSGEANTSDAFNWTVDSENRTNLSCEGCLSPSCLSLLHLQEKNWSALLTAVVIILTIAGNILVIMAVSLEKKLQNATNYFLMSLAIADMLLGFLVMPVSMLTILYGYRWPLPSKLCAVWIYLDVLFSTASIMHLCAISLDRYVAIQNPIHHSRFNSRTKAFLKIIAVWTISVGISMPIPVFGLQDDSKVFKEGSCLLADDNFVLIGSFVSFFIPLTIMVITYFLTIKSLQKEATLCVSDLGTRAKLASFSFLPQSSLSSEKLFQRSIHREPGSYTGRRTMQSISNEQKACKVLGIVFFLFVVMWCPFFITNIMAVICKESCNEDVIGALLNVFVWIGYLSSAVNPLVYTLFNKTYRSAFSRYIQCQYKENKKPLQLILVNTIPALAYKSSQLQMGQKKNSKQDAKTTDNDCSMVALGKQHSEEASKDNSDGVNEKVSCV
How it was run: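 Antagonist-mode intracellular calcium assay: DOI (4 nM) added after 5 min compound pre-incubation at room temperature to dye-loaded HTR2A-CHO cells. Fluorescence followed for 3 min, sampled every second.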

[11] = biological target: 5-hydroxytryptamine receptor 2A (Homo sapiens) (UniProt P28223); assay: 5-hydroxytryptamine receptor 2A (HTR2A) small molecule agonists, cell-based qHTS assay (AID 1963587); further: nearly all actives have a fitted effect of over 30% in size
How it was run: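 HTR2A-CHO cells, plated 18 h at 37 C/5% CO2, dye-loaded 1 h at 37 C; compounds in DMSO added by pin tool (agonist mode). Intracellular calcium flux read as kinetic fluorescence on FDSS over 2 min at 1 s intervals.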

[12] = biological target: Muscarinic acetylcholine receptor M1 (Homo sapiens) (UniProt P11229); assay: Cholinergic receptor muscarinic 1 (CHRM1) small molecule antagonists, cell-based qHTS assay (AID 1963588); further: nearly all actives have a fitted effect of over 40% in size; further: potency means the concentration at half of the fitted maximal effect
Chain of Muscarinic acetylcholine receptor M1 (Homo sapiens) (P11229 whole entry, looked up): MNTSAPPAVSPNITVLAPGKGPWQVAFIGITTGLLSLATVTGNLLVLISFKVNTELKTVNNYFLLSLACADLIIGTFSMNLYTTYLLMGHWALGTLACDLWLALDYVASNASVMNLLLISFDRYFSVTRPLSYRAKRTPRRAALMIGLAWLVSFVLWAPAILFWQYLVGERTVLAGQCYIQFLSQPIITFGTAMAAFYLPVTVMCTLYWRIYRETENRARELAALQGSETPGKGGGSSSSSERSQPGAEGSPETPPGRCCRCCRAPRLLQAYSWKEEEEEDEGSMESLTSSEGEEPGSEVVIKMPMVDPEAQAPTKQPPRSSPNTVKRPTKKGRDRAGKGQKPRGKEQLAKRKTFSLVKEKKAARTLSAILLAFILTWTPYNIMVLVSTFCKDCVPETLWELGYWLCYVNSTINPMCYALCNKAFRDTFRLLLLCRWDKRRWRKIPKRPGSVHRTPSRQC
How it was run: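 CHRM1-CHO calcium-flux assay, antagonist mode. Cells were seeded 18 h, dye-loaded 1 h at 37 C and given compound for 5 min at RT, then acetylcholine was added at 50nM. FDSS fluorescence was read 3 min; 15 concentrations, three runs.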

[13] = biological target: Muscarinic acetylcholine receptor M1 (Homo sapiens) (UniProt P11229); assay: Cholinergic receptor muscarinic 1 (CHRM1) small molecule agonists, cell-based qHTS assay (AID 1963589); further: nearly all actives have a fitted effect of over 35% in size
How it was run: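 Stable CHRM1-CHO cells (human receptor) were incubated 18 h, dye-loaded for 1 h at 37 C and exposed to test compounds for agonist activity, with calcium-dependent fluorescence followed kinetically.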

[14] = cAMP Responsive Elements (CRE) small molecule agonists, cell-based qHTS assay (AID 1963590)
How it was run: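 FRET-based beta-lactamase readout (LiveBLAzer B/G, 2 h RT) quantified CRE activation in HEK 293T CRE-bla cells after 3 h treatment with DMSO-dissolved compounds.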

[15] = cAMP Responsive Elements (CRE) small molecule antagonists, cell-based qHTS assay (AID 1963591; active means well fitted inhibition curve with a large enough effect in the signal ratio in the repeat runs, not every such curve was filed as active; the % refers to the signal ratio)
How it was run: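 qHTS in CRE-bla HEK 293T cells: compound in DMSO, then 0.25 uM NKH477 (final), 3 h at 37 °C/5% CO2; beta-lactamase FRET read-out after 2 h substrate incubation.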

[16] = biological target: Beta-2 adrenergic receptor (Homo sapiens) (UniProt P07550); assay: Adrenergic beta2 receptor (ADRB2) small molecule antagonists, cell-based qHTS assay (AID 1963592); further: series mostly up to about 92 µM; nearly all actives have a fitted effect of over 50% in size
Chain of Beta-2 adrenergic receptor (Homo sapiens) (P07550 whole entry, looked up): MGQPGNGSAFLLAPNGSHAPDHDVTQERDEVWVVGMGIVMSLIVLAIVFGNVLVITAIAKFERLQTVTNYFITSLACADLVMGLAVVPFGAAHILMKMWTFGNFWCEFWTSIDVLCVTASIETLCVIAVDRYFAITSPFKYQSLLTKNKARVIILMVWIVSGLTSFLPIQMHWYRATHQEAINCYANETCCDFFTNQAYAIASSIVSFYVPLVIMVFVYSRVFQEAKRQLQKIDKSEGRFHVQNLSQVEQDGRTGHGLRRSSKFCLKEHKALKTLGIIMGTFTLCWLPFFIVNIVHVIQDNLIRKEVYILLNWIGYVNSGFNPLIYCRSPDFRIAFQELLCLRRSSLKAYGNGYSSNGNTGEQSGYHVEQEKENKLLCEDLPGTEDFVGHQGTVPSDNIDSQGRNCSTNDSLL
How it was run: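 Cells (CHO, stable ADRB2 overexpression) incubated 18-20hr at 37C; compounds added from DMSO; agonist mix (1nM isoproterenol, 100uM IBMX, 25uM Ro-20-1724) added; 0.5hr RT; d2-cAMP and anti-cAMP-cryptate added; 1hr RT; 665/615 nm read.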

[17] = biological target: Beta-2 adrenergic receptor (Homo sapiens) (UniProt P07550); assay: Adrenergic beta2 receptor (ADRB2) small molecule agonists, cell-based qHTS assay (AID 1963593);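 further: CHO cells stably overexpressing human ADRB2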
How it was run: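 CHO cells stably over-expressing ADRB2 were plated overnight at 37C, then dosed with compounds plus a stimulation mix containing 100uM IBMX and 25uM Ro-20-1724 for 0.5hr at room temperature. cAMP was measured by HTRF competition, 1hr.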

[18] = biological target: D(2) dopamine receptor (Homo sapiens) (UniProt P14416); assay: Dopamine D2 receptor (DRD2) small molecule agonists, cell-based qHTS assay (AID 1963594); further: nearly all actives have a fitted effect of over 35% in size; further: potency means the concentration at half of the fitted maximal effect
Chain of D(2) dopamine receptor (Homo sapiens) (P14416 whole entry, looked up): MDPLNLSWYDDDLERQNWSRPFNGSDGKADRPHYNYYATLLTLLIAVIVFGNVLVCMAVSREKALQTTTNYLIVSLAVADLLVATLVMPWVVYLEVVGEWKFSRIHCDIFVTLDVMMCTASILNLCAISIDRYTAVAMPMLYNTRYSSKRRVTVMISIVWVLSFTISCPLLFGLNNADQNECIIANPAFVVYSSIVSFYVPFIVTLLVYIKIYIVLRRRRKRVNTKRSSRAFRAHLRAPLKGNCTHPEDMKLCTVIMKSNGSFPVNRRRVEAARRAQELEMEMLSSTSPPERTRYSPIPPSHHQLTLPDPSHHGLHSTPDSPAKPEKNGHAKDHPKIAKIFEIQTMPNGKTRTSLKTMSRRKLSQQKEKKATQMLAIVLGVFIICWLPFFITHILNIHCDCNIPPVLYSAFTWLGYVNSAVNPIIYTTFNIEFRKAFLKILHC
How it was run: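 HEK293 cells stably expressing DRD2 were cultured 24 h at 37 C, then given Ro20-1724 (0.1 mM final) and compounds for 10 min at room temperature. NKH477 (200nM) was then added for 30 min. cAMP was read by HTRF.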

[19] = Nuclear factor erythroid 2-related factor 2/antioxidant responsive element (Nrf2/ARE) small molecule agonists: qHTS cell viability counter screen in human keratinocytes (AID 1919968; active means well fitted curve in the direction sought with a large enough effect in the repeat runs; an effect the other way counts as inactive or inconclusive; further: nearly all actives have a fitted effect of over 55% in size; further: potency means the concentration at half of the fitted maximal effect)
How it was run: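 Viability counter-screen: KeratinoSens reporter cells, DMSO-delivered compounds, 23 h at 37 C, CellTiter-Fluor fluorescence.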

[20] = biological target: D(2) dopamine receptor (Homo sapiens) (UniProt P14416); assay: Dopamine D2 receptor (DRD2) small molecule antagonists, cell-based qHTS assay (AID 1963595; active means well fitted inhibition curve with a large enough effect in the signal ratio in the repeat runs, with a control signal flat; the % refers to the signal ratio)
How it was run: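 Cells were plated and grown for 24 h at 37 °C. Ro20-1724 (0.1 mM final) went in first, then compound for 10 min. NKH477 (200 nM) with quinpirole (12 nM) followed for 30 min at RT, then HTRF detection reagents for 1 h.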
On the % scale 0 is the no-effect control and ±100 the full control effect.

CCOC(OCC)C(=O)c1ccccc1
inactive: Potency [1] | Potency [2] | Potency [3] | Potency [4] | Potency [5] | Potency [6] | Potency [7] | Potency [8] | Potency [9] | Potency [10] | Potency [11] | Potency [12] | Potency [13] | Potency [14] | Potency [15] | Potency [16] | Potency [17] | Potency [18]

CN/C(=C\[N+](=O)[O-])NCCSCc1ccc(CN(C)C)o1
inactive: Potency [19] | Potency [3] | Potency [8] | Potency [9] | Potency [14] | Potency [17] | Potency [20]
inactive and 17.4 µM (active): Potency [18]

COC(=O)/C=C(/C)N
inactive: Potency [19] | Potency [1] | Potency [3] | Potency [4] | Potency [5] | Potency [6] | Potency [7] | Potency [8] | Potency [9] | Potency [10] | Potency [11] | Potency [12] | Potency [13] | Potency [14] | Potency [15] | Potency [16] | Potency [17] | Potency [18] | Potency [20]

COc1ccccc1N=Nc1c(S(=O)(=O)O)cc2cc(S(=O)(=O)O)cc(NC(C)=O)c2c1O
active: Potency [19] 40.7 µM
inactive: Potency [1] | Potency [2] | Potency [4] | Potency [5] | Potency [6] | Potency [7] | Potency [8] | Potency [9] | Potency [10] | Potency [11] | Potency [12] | Potency [13] | Potency [14] | Potency [15]

COc1cccc2c1C(=O)c1c(O)c3c(c(O)c1C2=O)C[C@@](O)(C(C)=O)C[C@@H]3O[C@H]1C[C@H](N)[C@H](O)[C@H](C)O1
inactive: Potency [3]
active: Potency [19] 6.15 µM and 2.37 µM | Potency [1] 34.9 µM

CN(C)N=Nc1ccccc1
inactive: Potency [19] | Potency [1] | Potency [2] | Potency [4] | Potency [5] | Potency [6] | Potency [7] | Potency [8] | Potency [9] | Potency [10] | Potency [11] | Potency [12] | Potency [13] | Potency [14] | Potency [15] | Potency [16] | Potency [17] | Potency [18] | Potency [20]

CCC(C)S (configuration not stated)
inactive: activity change, negative = cytotoxicity [19] -0.322% [at 3.27 µM] | activity change [1] -0.606% [at 2.04 µM, stronger effect = higher value] | activation [2] 1.34% [at 2.72 µM] | activation [4] 0.369% [at 2.33 µM] | activation [5] 1.35% [at 2.33 µM] | activity change, negative = cytotoxicity [6] 2.56% [at 2.33 µM] | activity change, negative = cytotoxicity [7] 2.16% [at 2.33 µM] | activity change, negative = cytotoxicity [8] 10.6% [at 2.33 µM] | activation [9] -0.925% [at 2.33 µM] | activity, negative = inhibition [10] 36.9% [at 2.12 µM] | activation [11] 0.646% [at 2.65 µM] | activity, negative = inhibition [12] 18.7% [at 2.17 µM] | activation [13] 0.317% [at 2.72 µM] | activation [14] -0.121% [at 3.27 µM] | activity change, negative = inhibition [15] -3.11% [at 3.27 µM] | activity change, negative = inhibition [16] -1.77% [at 3.27 µM] | activation [17] 11% [at 3.27 µM] | activation [18] 5.57% [at 3.27 µM] | activity change, negative = inhibition [20] 2.46% [at 3.28 µM]

CCN(CC)CCOc1ccc(/C(=C(\Cl)c2ccccc2)c2ccccc2)cc1
inactive: Potency [1] | Potency [2] | Potency [3] | Potency [7] | Potency [8] | Potency [18]
33.1 µM (active) and inactive: Potency [6]
active: Potency [19] 22.1 µM and 29.8 µM

Cc1ccc(/C(=C\CN2CCCC2)c2ccccn2)cc1
active: Potency [12] 1.4 µM and 2.59 µM
inactive: Potency [19] | Potency [3] | Potency [9] | Potency [10] | Potency [11] | Potency [13] | Potency [14] | Potency [15] | Potency [16] | Potency [17] | Potency [18] | Potency [20]

CC(C)(C)NC(=O)[C@@H]1CN(Cc2cccnc2)CCN1C[C@@H](O)C[C@@H](Cc1ccccc1)C(=O)N[C@H]1c2ccccc2C[C@H]1O
inactive: Potency [19] | Potency [1] | Potency [3] | Potency [8] | Potency [9] | Potency [14] | Potency [16] | Potency [17] | Potency [18] | Potency [20]

From PubChem BioAssay (Tox21)
